# In PubChem BioAssay (NCATS):
# The source made the active and inactive calls. Calls come from the whole dose curve; as a rule, active = well fitted curve in the direction sought with a large enough effect; inactive = no such curve, though single readings can be large or run the other way.
# Target: Alpha-galactosidase (Coffea arabica) (UniProt Q42656)
# Assay: Counterscreen for Glucocerebrosidase Inhibitors: qHTS Assay for Coffee Bean alpha-Galactosidase at pH 5.9 (AID 998);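 note: plate controls were uninhibited enzyme for no effect and no-enzyme basal signal for full effect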
# Conditions: coffee bean alpha-galactosidase enzyme assay; series mostly up to 76.9 µM; activity, negative = inhibition: at the top concentration
# Source text: NIH Chemical Genomics Center [NCGC]
# NIH Molecular Libraries Screening Centers Network [MLSCN]
# PI Name: Zheng, Wei [NIH]
# Alpha-galactosidase is a homodimeric glycoprotein that hydrolyzes the terminal alpha-galactosyl moieties from glycolipids and glycoproteins. Deficiency of this enzyme results in Fabry Disease with progressive accumulation of globotriaosylceramide and other glycosphingolipids in vascular endothelial cells that causes renal failure, myocardial infarction and stroke, and premature death in patients. It has reported that the improper folding and trafficking of alpha-galactosidase resulted from the genetic mutations may account for a significant numbers of Fabry patients. […] We optimized this coffee bean alpha-galactosidase assay in 1536-well plate format as a counter-screen assay for identifying the selective small molecule inhibitors of other lysosomal enzymes.
# NCGC Assay Protocol Summary:
# This is a fluorogenic enzyme assay with 4-Methylumbelliferyl alpha-D-galactopyranoside as the substrate and green coffee bean […] (from Sigma-Aldrich) as the enzyme preparation. Upon the hydrolysis of this fluorogenic substrate, the resulting product, […]. 4-Methyllumbelliferone, can be excited at 365 nm and emits at 440 nm which can be detected by a standard fluorescence plate reader. Data were normalized to the controls for basal activity (without enzyme) and 100% activity (with enzyme). In the AC50 values were determined from concentration-response data modeled with the standard Hill equation.
# Assay buffer: 50 mM citric acid, 0.005% Tween-20, pH 5.9. (pH 5.9 is an optimal condition for this enzyme assay.)
# 1536-well assay protocol for the coffee bean alpha-galactosidase:
# (1) Add 2 ul/well of enzyme (2 nM final)
# (2) Add 23 nL compounds in DMSO solution. The final titration was 0.7 nM to 77 uM.
# (3) Add 1 ul of substrate (80 uM final)
# (4) Incubate at room temperature for 20 min.
# (5) Add 2 ul stop solution (1M NaOH and 1M Glycine mixture, pH 10)
# (6) Detect the assay plate in a ViewLux plate reader (PerkinElmer) with Ex=365 nm and Em=440nm.
# Keywords: Alpha-galactosidase, Fabry Disease, pharmacological chaperone, chaperone therapy, high throughput screening, alpha-galactosidase inhibitor, MLSMR, MLSCN, NIH Roadmap, qHTS and NCGC
# Sequence of Alpha-galactosidase (Coffea arabica) (Q42656 whole entry, looked up): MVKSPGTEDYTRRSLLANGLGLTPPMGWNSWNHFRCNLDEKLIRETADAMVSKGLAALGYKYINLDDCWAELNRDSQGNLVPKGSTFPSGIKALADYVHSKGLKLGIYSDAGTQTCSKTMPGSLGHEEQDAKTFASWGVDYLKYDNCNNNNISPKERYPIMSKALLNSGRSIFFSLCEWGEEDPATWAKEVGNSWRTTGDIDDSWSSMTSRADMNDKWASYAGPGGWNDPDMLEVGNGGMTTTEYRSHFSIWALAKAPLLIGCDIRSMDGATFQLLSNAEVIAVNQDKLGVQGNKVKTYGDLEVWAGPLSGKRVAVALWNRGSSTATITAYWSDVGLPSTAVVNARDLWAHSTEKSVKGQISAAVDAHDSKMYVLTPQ
Structure (SMILES),"activity, negative = inhibition",outcome
CC(=O)N[C@@H](CS)C(=O)O,-0.69% (inactive),–
Cc1[nH]c(=O)c(C#N)cc1-c1ccncc1,3.68% (inactive),–
CN(C)c1nc(N(C)C)nc(N(C)C)n1,0.0404% (inactive),–
O=C(C1CCCCC1)N1CC(=O)N2CCc3ccccc3C2C1 (stereo not given),0.743% (inactive),–
CN(C)CC/C=C1\c2ccccc2COc2ccccc21,1.05% (inactive),–
CNCC(O)c1ccc(O)cc1 (stereo not given),0.908% (inactive),–
NCC1(CC(=O)O)CCCCC1,-1.76% (inactive),–
CC(C)C(=O)Nc1ccc([N+](=O)[O-])c(C(F)(F)F)c1,0.672% (inactive),–
CN(C)CCCN1c2ccccc2Sc2ccc(Cl)cc21,-4.62% (inactive),–
Clc1cccc(N2CCNCC2)c1,-1.94% (inactive),–
O=c1[nH]cc(F)c(=O)[nH]1,-0.787% (inactive),–
CCCCc1oc2ccccc2c1C(=O)c1cc(I)c(OCCN(CC)CC)c(I)c1,-6.82% (inactive),–
CN(C)CCC=C1c2ccccc2CCc2ccccc21,-3.82% (inactive),–
Fc1ccc([C@@H]2CCNC[C@H]2COc2ccc3c(c2)OCO3)cc1,-3.4% (inactive),–
CC(=O)[C@H]1CC[C@H]2[C@@H]3CC[C@H]4C[C@H](O)CC[C@]4(C)[C@H]3C(=O)C[C@]12C,1.16% (inactive),–
CN(C)CCC=C1c2ccccc2C=Cc2ccccc21,-4.3% (inactive),–
CC[N+](C)(C)c1cccc(O)c1,-1.94% (inactive),–
CCN(CC)C(=S)SSC(=S)N(CC)CC,-1.92% (inactive),–
O=c1[nH]c2ccccc2n1C1CCN(CCCC(c2ccc(F)cc2)c2ccc(F)cc2)CC1,-14% (inactive),–
NCC(CC(=O)O)c1ccc(Cl)cc1 (stereo not given),-0.689% (inactive),–

Structure (SMILES),"activity, negative = inhibition",outcome
CCOC(=O)N1CCC(=C2c3ccc(Cl)cc3CCc3cccnc32)CC1,-1.36% (inactive),–
Cc1cn[nH]c1,-0.991% (inactive),–
COC(=O)Nc1nc2ccc(C(=O)c3cccs3)cc2[nH]1,-3.96% (inactive),–
CC[N+](CC)(CC)CC,2.92% (inactive),–
N[C@@H]1CONC1=O,–,inactive
CN1CCN(C2=Nc3cc(Cl)ccc3Nc3ccccc32)CC1,2.16% (inactive),–
CCCN1CCC[C@@H]2Cc3nc(N)ncc3C[C@H]21,-0.355% (inactive),–
CN1CCC[C@@H]1CCO[C@](C)(c1ccccc1)c1ccc(Cl)cc1,-5.35% (inactive),–
Clc1ccc2c(c1)C(N1CCNCC1)=Nc1ccccc1O2,-1.41% (inactive),–
O=C(CCCN1CCC(O)(c2ccc(Cl)cc2)CC1)c1ccc(F)cc1,-2.56% (inactive),–
CN(C)CCC[C@@]1(c2ccc(F)cc2)OCc2cc(C#N)ccc21,-1.24% (inactive),–
OCCN1CCN(CCCN2c3ccccc3Sc3ccc(Cl)cc32)CC1,0.319% (inactive),–
CCCC(C)(COC(N)=O)COC(=O)NC(C)C (stereo not given),-2.26% (inactive),–
CC1(C)NC(=O)N(c2ccc([N+](=O)[O-])c(C(F)(F)F)c2)C1=O,-0.355% (inactive),–
O=C1NC(=O)C(c2ccccc2)(c2ccccc2)N1,6.61% (inactive),–
O=NN(CCCl)C(=O)NCCCl,3.94% (inactive),–
CN(C)CCCN1c2ccccc2CCc2ccc(Cl)cc21,-2.77% (inactive),–
Clc1ccc(C(c2ccccc2Cl)C(Cl)Cl)cc1 (stereo not given),-3.39% (inactive),–
CCn1cc(C(=O)O)c(=O)c2ccc(C)nc21,-0.0067% (inactive),–
CC(C)[N+](C)(CCOC(=O)C1c2ccccc2Oc2ccccc21)C(C)C,-0.451% (inactive),–
